Reference: PubChem BioAssay (Tox21)
Results filed as inconclusive are left out. Calls of active or inactive are those of the source. Calls follow the shape of the dose curve; as a rule, active = well fitted curve in the direction sought with a large enough effect in the repeat runs; inconclusive = weak or mixed curves; inactive = no such curve, though single readings can be large; an effect the other way counts as inactive or inconclusive.

How the values were obtained:
[1] = target: Nuclear receptor subfamily 1 group I member 2 (Homo sapiens) (UniProt O75469); assay: Human pregnane X receptor (PXR) small molecule agonists, qHTS assay (AID 1346982); also: nearly all actives have a fitted effect of over 35% in size
How it was run: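 Agonist mode: luminescence from ONE-Glo after 24 h compound exposure at 37C in HepG2 cells carrying hPXR-responsive CYP3A4 luciferase, plated in charcoal-stripped serum medium 5 h beforehand.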

[2] = target: Cytochrome P450 2D6 (Homo sapiens) (UniProt P10635); assay: Cytochrome P450 Family 2 Subfamily D Member 6 (CYP2D6) small molecule antagonists: luciferase reporter qHTS assay (AID 1671196); also: nearly all actives have a fitted effect of over 50% in size; as to activity change, negative = inhibition: series mostly up to about 120 µM
How it was run: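 CYP2D6 activity was followed as luminescence from its luciferin product after a 1 h NADPH-driven reaction at room temperature. Enzyme-substrate mix and compound were pre-incubated for 10 min, and the signal was read 20 min after adding detection reagent.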

[3] = target: Cytochrome P450 2C19 (Homo sapiens) (UniProt P33261); assay: Cytochrome P450 Family 2 Subfamily C Member 19 (CYP2C19) small molecule antagonists: luciferase reporter qHTS assay (AID 1671197); also: nearly all actives have a fitted effect of over 65% in size; as to activity change, negative = inhibition: series mostly up to about 120 µM
How it was run: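 P450-Glo CYP2C19 system: enzyme-substrate mix with compound 10 min at room temperature, then NADPH regeneration solution, 1 h at 37C. Proluciferin-to-luciferin conversion detected by luminescence after 20 min with detection reagent; ketoconazole as positive control.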

[4] = target: Cytochrome P450 2C9 (Homo sapiens) (UniProt P11712); assay: Cytochrome P450 Family 2 Subfamily C Member 9 (CYP2C9) small molecule antagonists: luciferase reporter qHTS assay (AID 1671198); also: nearly all actives have a fitted effect of over 50% in size; as to activity change, negative = inhibition: series mostly up to about 120 µM
How it was run: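 CYP2C9 activity was measured with a P450-Glo proluciferin substrate. Enzyme–substrate mix was held with compound for 10 min at room temperature, then NADPH regeneration solution was added for 1 h at 37C. Luciferin product was read as luminescence.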

[5] = target: Cytochrome P450 1A2 (Homo sapiens) (UniProt P05177); assay: Cytochrome P450 Family 1 Subfamily A Member 2 (CYP1A2) small molecule antagonists: luciferase reporter qHTS assay (AID 1671199); also: nearly all actives have a fitted effect of over 50% in size; as to activity change, negative = inhibition: series mostly up to about 120 µM
How it was run: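 Luminescence from luciferin formed by CYP1A2 from a proluciferin substrate, read 20 min after detection reagent. Compound was pre-incubated 10 min with enzyme-substrate, and reaction started with NADPH regeneration solution for 1 h at room temperature; furafylline control.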

[6] = target: Cytochrome P450 3A4 (Homo sapiens) (UniProt P08684); assay: Cytochrome P450 Family 3 Subfamily A Member 4 (CYP3A4) small molecule antagonists: luciferase reporter qHTS assay (AID 1671201); also: nearly all actives have a fitted effect of over 50% in size; as to activity change, negative = inhibition: series mostly up to about 120 µM
How it was run: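 Setup: enzyme-substrate mix, compound pin transfer, 10 min RT. Reaction: NADPH regeneration solution, 1 h RT. Readout: detection reagent stops turnover, luminescence measured after 20 min, expressed in relative luminescence units.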

[7] = target: Voltage-gated inwardly rectifying potassium channel KCNH2 (Homo sapiens) (UniProt Q12809); assay: Human Ether-a-go-go-Related Gene (hERG) channel small molecule antagonists: fluorescence cell-based qHTS assay (AID 1671200); also: nearly all actives have a fitted effect of over 50% in size;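 as to activity change, negative = inhibition: hERG-expressing U2OS cells given a thallium stimulus after FluxOR II dye loading; series mostly up to about 77 µM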
How it was run: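 Measured: Tl+ flux via fluorescence (480/540 nm) in hERG-expressing U2OS cells after 1 h dye loading at room temperature.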
% is scaled to controls: 0 for no effect and ±100 for the full control effect; potency is read from the fitted curve at half-maximal effect.

Sequence of Cytochrome P450 2C19 (Homo sapiens) (P33261 whole entry, looked up): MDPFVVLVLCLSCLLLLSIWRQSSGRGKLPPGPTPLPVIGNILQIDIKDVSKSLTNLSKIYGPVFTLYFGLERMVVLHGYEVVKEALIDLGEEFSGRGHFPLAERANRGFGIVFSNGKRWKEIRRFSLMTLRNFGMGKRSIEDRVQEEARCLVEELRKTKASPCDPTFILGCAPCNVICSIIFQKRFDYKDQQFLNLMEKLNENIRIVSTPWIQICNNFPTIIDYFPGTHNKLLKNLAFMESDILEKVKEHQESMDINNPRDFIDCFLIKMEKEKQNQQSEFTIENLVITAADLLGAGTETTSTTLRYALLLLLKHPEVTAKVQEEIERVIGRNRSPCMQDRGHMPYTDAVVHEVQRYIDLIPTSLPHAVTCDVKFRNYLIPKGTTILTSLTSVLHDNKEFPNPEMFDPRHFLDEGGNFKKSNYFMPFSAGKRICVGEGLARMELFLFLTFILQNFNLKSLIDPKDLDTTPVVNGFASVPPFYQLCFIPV
Sequence of Cytochrome P450 2C9 (Homo sapiens) (P11712 whole entry, looked up): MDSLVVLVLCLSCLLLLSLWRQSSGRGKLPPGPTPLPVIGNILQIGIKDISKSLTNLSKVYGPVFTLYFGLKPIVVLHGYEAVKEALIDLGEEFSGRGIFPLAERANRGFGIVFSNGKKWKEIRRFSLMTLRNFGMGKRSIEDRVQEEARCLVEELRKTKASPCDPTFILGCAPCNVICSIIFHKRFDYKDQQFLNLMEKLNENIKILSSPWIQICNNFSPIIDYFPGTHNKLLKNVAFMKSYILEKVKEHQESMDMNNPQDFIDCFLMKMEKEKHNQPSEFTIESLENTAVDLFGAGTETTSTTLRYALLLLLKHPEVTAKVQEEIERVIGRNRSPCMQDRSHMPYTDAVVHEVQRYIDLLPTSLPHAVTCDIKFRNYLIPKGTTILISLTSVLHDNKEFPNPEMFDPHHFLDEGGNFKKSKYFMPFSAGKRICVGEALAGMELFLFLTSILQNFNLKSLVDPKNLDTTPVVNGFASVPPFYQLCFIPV
Sequence of Cytochrome P450 2D6 (Homo sapiens) (P10635 whole entry, looked up): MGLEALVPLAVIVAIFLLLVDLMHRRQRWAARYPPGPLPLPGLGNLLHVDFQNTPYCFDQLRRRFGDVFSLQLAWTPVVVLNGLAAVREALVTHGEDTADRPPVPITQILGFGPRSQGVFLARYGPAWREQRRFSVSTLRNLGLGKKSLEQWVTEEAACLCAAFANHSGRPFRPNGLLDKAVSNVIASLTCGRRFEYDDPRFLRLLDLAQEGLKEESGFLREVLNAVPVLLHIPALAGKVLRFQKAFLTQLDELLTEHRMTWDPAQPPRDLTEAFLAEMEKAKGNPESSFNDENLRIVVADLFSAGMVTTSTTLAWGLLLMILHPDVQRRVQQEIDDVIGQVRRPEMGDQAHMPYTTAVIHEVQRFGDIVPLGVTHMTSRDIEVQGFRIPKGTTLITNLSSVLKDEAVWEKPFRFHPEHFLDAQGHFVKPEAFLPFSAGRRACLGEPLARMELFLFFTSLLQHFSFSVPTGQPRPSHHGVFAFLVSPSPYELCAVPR
Sequence of Voltage-gated inwardly rectifying potassium channel KCNH2 (Homo sapiens) (Q12809 whole entry, looked up): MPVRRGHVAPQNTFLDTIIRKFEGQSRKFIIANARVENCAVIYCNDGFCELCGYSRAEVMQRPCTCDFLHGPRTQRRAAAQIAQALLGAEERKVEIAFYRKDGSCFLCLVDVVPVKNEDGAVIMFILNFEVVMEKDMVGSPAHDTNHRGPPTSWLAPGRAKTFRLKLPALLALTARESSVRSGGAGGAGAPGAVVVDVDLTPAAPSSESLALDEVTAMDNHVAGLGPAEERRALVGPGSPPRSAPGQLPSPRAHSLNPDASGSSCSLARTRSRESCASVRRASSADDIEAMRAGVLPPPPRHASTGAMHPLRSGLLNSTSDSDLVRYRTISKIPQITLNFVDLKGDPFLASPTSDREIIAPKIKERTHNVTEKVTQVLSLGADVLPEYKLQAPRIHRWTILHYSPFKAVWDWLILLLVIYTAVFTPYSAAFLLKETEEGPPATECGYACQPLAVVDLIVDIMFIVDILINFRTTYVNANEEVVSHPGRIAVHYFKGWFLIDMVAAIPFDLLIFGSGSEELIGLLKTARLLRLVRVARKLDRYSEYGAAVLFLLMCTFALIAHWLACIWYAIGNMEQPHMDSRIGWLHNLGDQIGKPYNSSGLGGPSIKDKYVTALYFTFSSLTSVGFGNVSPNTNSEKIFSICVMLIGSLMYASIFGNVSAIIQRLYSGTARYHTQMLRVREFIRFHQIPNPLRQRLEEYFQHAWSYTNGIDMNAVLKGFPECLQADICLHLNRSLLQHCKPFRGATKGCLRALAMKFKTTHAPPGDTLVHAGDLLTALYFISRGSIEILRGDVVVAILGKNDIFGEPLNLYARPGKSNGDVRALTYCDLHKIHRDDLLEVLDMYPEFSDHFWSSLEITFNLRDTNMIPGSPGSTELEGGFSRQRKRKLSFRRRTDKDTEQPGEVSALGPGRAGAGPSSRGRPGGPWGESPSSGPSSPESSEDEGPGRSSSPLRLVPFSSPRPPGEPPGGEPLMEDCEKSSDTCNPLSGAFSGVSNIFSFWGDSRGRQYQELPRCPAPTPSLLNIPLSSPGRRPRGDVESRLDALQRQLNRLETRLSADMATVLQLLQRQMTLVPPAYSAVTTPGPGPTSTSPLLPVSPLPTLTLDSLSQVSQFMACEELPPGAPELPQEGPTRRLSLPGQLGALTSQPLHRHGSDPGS
Sequence of Cytochrome P450 3A4 (Homo sapiens) (P08684 whole entry, looked up): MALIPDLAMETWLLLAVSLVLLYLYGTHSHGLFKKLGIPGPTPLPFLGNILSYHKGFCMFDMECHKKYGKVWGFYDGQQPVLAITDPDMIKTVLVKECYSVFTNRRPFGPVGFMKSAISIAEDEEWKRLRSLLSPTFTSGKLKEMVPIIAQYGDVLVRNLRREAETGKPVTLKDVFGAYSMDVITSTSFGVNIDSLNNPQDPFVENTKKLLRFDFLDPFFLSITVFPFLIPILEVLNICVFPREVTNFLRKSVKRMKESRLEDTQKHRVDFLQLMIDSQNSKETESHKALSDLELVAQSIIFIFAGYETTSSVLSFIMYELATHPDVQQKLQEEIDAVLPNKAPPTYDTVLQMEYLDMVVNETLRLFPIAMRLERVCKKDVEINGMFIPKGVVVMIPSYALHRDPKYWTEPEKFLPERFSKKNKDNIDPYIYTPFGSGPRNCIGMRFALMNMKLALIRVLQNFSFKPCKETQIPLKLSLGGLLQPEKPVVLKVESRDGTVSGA
Sequence of Cytochrome P450 1A2 (Homo sapiens) (P05177 whole entry, looked up): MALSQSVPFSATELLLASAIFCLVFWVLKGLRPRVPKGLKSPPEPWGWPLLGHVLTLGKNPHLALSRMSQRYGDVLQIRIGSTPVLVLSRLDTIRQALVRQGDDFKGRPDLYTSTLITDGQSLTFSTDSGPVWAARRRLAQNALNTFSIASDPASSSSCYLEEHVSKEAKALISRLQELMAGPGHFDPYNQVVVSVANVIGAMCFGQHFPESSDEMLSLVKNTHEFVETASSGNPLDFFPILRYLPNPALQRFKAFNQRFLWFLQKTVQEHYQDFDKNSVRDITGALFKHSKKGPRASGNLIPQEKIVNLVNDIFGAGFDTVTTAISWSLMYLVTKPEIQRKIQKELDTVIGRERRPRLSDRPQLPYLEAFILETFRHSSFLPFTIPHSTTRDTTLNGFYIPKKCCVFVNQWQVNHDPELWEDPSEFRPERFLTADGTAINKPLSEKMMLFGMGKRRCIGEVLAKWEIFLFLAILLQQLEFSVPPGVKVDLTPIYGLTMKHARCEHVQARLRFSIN
Sequence of Nuclear receptor subfamily 1 group I member 2 (Homo sapiens) (O75469 whole entry, looked up): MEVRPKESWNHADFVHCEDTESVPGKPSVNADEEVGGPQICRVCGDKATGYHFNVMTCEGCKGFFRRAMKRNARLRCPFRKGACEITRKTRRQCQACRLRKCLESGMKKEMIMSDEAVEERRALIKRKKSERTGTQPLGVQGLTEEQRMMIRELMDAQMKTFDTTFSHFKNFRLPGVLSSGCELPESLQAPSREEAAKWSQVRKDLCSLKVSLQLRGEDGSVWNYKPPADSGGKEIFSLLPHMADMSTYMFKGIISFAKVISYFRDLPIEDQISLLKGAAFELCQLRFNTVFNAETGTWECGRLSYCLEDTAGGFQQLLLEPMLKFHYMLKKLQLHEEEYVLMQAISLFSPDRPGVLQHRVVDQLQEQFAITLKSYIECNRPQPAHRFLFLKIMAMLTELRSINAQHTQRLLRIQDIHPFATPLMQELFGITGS

O=C(O)CN(CCCN(CC(=O)O)CC(=O)O)CC(=O)O
inactive: activation [1] 1.69% [at 19 µM] | activity change, negative = inhibition [2] 2.09% [at 23.6 µM] | activity change, negative = inhibition [3] -5.87% [at 23.6 µM] | activity change, negative = inhibition [4] -3.48% [at 23.6 µM] | activity change, negative = inhibition [5] -0.26% [at 23.6 µM] | activity change, negative = inhibition [6] -1.42% [at 23.6 µM]

Nc1cc([N+](=O)[O-])cc(Cl)c1O
inactive: Potency [1] | Potency [2] | Potency [7]
active: Potency [3] 79.6 µM | Potency [4] 39.9 µM

Clc1cccc(Cl)n1
inactive: Potency [1] | Potency [2] | Potency [3] | Potency [4] | Potency [5] | Potency [7] | Potency [6]

CCCCCCCCCC[N+](C)(CCCCCCCCCC)CCC[Si](OC)(OC)OC
active: Potency [2] 3.17 µM | Potency [3] 50.2 µM | Potency [4] 35.6 µM | Potency [5] 20 µM | Potency [7] 2.45 µM | Potency [6] 28.3 µM
inactive: Potency [1]

CC(C=O)c1ccccc1 (configuration not stated)
active: Potency [3] 79.6 µM | Potency [4] 35.6 µM
inactive: Potency [1] | Potency [2] | Potency [7] | Potency [6]

C=C(C)C1CCC(C)CC1O (configuration not stated)
inactive: Potency [1] | Potency [2] | Potency [3] | Potency [4] | Potency [5] | Potency [7] | Potency [6]

CCCCCCCCCCCCCCCCCCNC(=O)OC1CCN(C(=O)OC[C@H](COC(=O)N(Cc2cccc[n+]2CC)C(=O)c2ccccc2OC)OC)CC1
inactive: Potency [1] | Potency [5]
active: Potency [2] 27.5 µM | Potency [3] 43.6 µM

Cn1ccnc1
inactive: Potency [1] | Potency [2] | Potency [3] | Potency [5] | Potency [7] | Potency [6]

CC(CC(C)(C)C)CC(C)(C)CC(C)(C)C (configuration not stated)
inactive: Potency [1] | Potency [2] | Potency [3] | Potency [5] | Potency [7] | Potency [6]

CCn1c2ccccc2c2ccccc21
inactive: Potency [1] | Potency [2] | Potency [7] | Potency [6]
active: Potency [3] 22.4 µM | Potency [5] 3.99 µM

O=C1CCCCCCCCCCCCCC1
inactive: Potency [1] | Potency [2] | Potency [3] | Potency [5]
active: Potency [6] 35.6 µM

O=C1c2ccccc2C(=O)c2c(Cl)cccc21
inactive: Potency [2] | Potency [7] | Potency [6]
active: Potency [1] 10.2 µM | Potency [3] 18.8 µM | Potency [5] 0.0473 µM

CC1=CC[C@@H](C(C)(C)O)CC1
inactive: Potency [1] | Potency [2] | Potency [3] | Potency [5] | Potency [7] | Potency [6]

Cn1c(=O)[nH]c2ncn(C)c2c1=O
inactive: Potency [1] | Potency [2] | Potency [3] | Potency [5] | Potency [7] | Potency [6]

Nc1ccc(F)c([N+](=O)[O-])c1
active: Potency [3] 89.4 µM
inactive: Potency [1] | Potency [2] | Potency [7] | Potency [6]

c1ccc2occc2c1
inactive: Potency [1] | Potency [7] | Potency [6]
active: Potency [2] 31.7 µM | Potency [4] 35.6 µM | Potency [5] 28.3 µM

CCOC(=O)C1=NN(c2ccc(Cl)cc2Cl)C(C)(C(=O)OCC)C1 (configuration not stated)
active: Potency [1] 54.5 µM | Potency [2] 39.9 µM | Potency [3] 2.52 µM | Potency [7] 43.6 µM | Potency [6] 35.6 µM

Cc1cccc(C)c1C
inactive: Potency [1] | Potency [2] | Potency [3] | Potency [4] | Potency [7] | Potency [6]

CC(=O)Nc1ccc(N=Nc2cc(C)ccc2O)cc1
active: Potency [1] 9.69 µM | Potency [2] 63.3 µM | Potency [3] 56.4 µM | Potency [5] 31.7 µM
inactive: Potency [7]

CCOc1nc(F)cc2nc(S(=O)(=O)Nc3c(Cl)cccc3C(=O)OC)nn12
inactive: Potency [1] | Potency [2] | Potency [3] | Potency [5] | Potency [7]
active: Potency [6] 35.6 µM

NC(=O)c1ccccc1Cl
inactive: Potency [1] | Potency [2] | Potency [4] | Potency [5] | Potency [7] | Potency [6]

O=C(Nc1ccccc1)c1cc(Cl)ccc1O
inactive: Potency [7]
active: Potency [1] 15.4 µM | Potency [2] 39.9 µM | Potency [3] 35.6 µM | Potency [5] 12.6 µM

CCC(O)CO (configuration not stated)
inactive: Potency [1] | Potency [2] | Potency [3] | Potency [5] | Potency [7] | Potency [6]

CC(=O)CC(N)=O
inactive: Potency [1] | Potency [2] | Potency [3] | Potency [5] | Potency [7] | Potency [6]

C=CC(=O)OCCOC1C2CCC1C1CC=CC12 (configuration not stated)
active: Potency [3] 19 µM
inactive: activation [1] 5.97% [at 19 µM] | activity change, negative = inhibition [2] -35.4% [at 23.6 µM] | activity change, negative = inhibition [5] -16.8% [at 23.6 µM] | activity change, negative = inhibition [7] 2.03% [at 15.8 µM] | activity change, negative = inhibition [6] -3.35% [at 23.6 µM]

Nc1ccc2c(S(=O)(=O)O)cccc2c1S(=O)(=O)O
inactive: Potency [1] | Potency [2] | Potency [3] | Potency [5] | Potency [7] | Potency [6]

C1CCSC1
inactive: Potency [1] | Potency [2] | Potency [3] | Potency [5] | Potency [7] | Potency [6]

CC(c1cc(C(C)(C)C)cc(C(C)(C)C)c1O)c1cc(C(C)(C)C)cc(C(C)(C)C)c1O
active: Potency [3] 31.7 µM
inactive: Potency [1] | Potency [2] | Potency [5] | Potency [7]

COC(=O)c1ccc([N+](=O)[O-])cc1
inactive: Potency [1] | Potency [2] | Potency [3] | Potency [7] | Potency [6]
active: Potency [5] 17.8 µM

O=C(CCCCCCCCc1cccnc1)N1CCC(C=C(c2ccccc2)c2ccccc2)CC1
active: Potency [1] 5.45 µM | Potency [4] 0.633 µM | Potency [7] 6.92 µM | Potency [6] 0.399 µM
inactive: Potency [2]

O=C1CCC/C=C\CCCCCCCCCC1
active: Potency [1] 30.6 µM | Potency [6] 31.7 µM
inactive: Potency [2] | Potency [3]
